LmPK inhibitor – LmPK (Leishmania mexicana) enzyme inhibition; 290,000 compounds, 0.37% hits; Potency, µM (top dose mostly 57.5 µM), actives largely listed as inhibitors; purified LmPK, Kinase-Glo ATP luminescence, 1 h
Target sequence (Q27686 whole entry, looked up): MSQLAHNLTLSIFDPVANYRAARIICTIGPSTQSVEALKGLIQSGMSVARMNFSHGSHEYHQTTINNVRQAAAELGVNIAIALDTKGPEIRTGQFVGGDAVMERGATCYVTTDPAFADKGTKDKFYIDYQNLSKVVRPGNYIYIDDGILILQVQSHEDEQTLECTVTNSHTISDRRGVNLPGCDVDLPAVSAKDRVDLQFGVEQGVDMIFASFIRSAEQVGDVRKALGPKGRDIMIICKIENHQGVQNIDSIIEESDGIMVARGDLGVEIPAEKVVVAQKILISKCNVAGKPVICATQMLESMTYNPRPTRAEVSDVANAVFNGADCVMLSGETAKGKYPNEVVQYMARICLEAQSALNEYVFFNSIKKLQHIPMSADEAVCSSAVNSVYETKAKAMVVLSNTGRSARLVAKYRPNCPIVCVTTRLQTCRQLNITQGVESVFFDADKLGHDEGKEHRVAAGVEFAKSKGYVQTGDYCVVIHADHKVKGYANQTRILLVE
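Purified LmPK (0.1 nM) with 0.5 mM PEP and 0.1 mM ADP in imidazole buffer pH 7.2 with MgCl2/KCl, 1 h at room temperature. ATP formed was read by luciferase luminescence and normalized to no-enzyme and uninhibited controls.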
TbPYK inhibitor – blocks Trypanosoma brucei pyruvate kinase. Q57TT1. TbPYK enzyme, Kinase-Glo Plus ATP luminescence, 45 min. Potency, µM (series often up to 76.8 µM), hits mostly inhibitors. 410,000 compounds, 0.12% hits; note: nearly all actives have a fitted effect of over 50% in size
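T. brucei PYK with substrate was exposed to pin-transferred compounds across a concentration series, then started with 130 uM ADP (final). After 45 min at room temperature, Kinase-Glo Plus luminescence was read, normalized and curve-fitted.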
Giardia FBPA inh – Giardia lamblia aldolase inhibition; A8B2U2; purified Giardia FBPA; Potency, µM (top dose mostly 59.6 µM), actives largely listed as inhibitors; 290,000 compounds, 0.71% hits; note: nearly all actives have a fitted effect of over 55% in size
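Giardia FBPA (40 nM reagent) was preincubated 10 min at RT with compound (up to 57.5 uM final), then substrate plus GAPDH/TPI/NAD/arsenate coupling system with diaphorase/resazurin was added; resorufin fluorescence (525/598 nm) was read after 20 min.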
CHX counter-1 – counter-screen hit for Shiga toxin inhibitors, cycloheximide | cell reporter, cycloheximide protein synthesis inhibition counterscreen | max response, % | 300,000 compounds, 12% hits; in the data active = max response mostly above about 13%, no sharp cut-off; inactive = mostly below about 14%; note: read at 38.3 µM for the half of the compounds with a filed dose
Sm TGR inh – S. mansoni TGR enzyme inhibition; Q962Y6; purified TGR, DTNB reduction, TNB absorbance 405 nm; Potency, µM (series often up to 114 µM), actives largely listed as inhibitors; 360,000 compounds, 3% hits; AID 485364; note: nearly all actives have a fitted effect of over 60% in size
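Kinetic colorimetric format: TGR-catalysed, NADPH-driven DTNB reduction monitored via TNB absorbance. Enzyme dispensed at 20 nM; compound exposure 15 min at room temperature before reaction start.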
Shiga inhibitor – blocks Shiga toxin action in Vero cells. Vero cells, Shiga toxin protein synthesis inhibition reporter. inhibition, % at 38.7 µM. 290,000 compounds, 9.2% hits. AID 2315; in the data active = inhibition mostly above about 28%, no sharp cut-off; inactive = mostly below about 43%
CHX counter-2 – counter-screen for Shiga toxin inhibitors: cycloheximide protein synthesis block; shares compounds with Shiga inhibitor; Cycloheximide counterscreen, protein synthesis reporter, Shiga toxin assay; Potency, µM (titrated, usually from 38.3 µM), usual class: activators; 510 compounds, 3% hits; AID 2318; calls by dose curve
Numbers stand for hits; n = inactive; u = inconclusive; x = no result shown; ! = repeats disagree. The entries come from a sample that favours hits as a whole. Unless noted, calls come from the whole dose curve; as a rule, active = well fitted curve in the direction sought with a large enough effect; inconclusive = small, poorly fitted or top-dose-only effect, or another doubt; inactive = no such curve, though single readings can be large; an effect the other way counts as inactive or inconclusive.

SMILES	LmPK inhibitor	TbPYK inhibitor	Giardia FBPA inh	CHX counter-1	Sm TGR inh	Shiga inhibitor	CHX counter-2
CCOC(=O)c1c(NC(=O)c2cc3nc(-c4ccc(Br)cc4)cc(C(F)(F)F)n3n2)sc(C(C)=O)c1C	x	n	x	x	n	x	x
Cc1c(C)c2c(c(C)c1OC(=O)c1cccnc1)CC[C@@](C)(CCC[C@H](C)CCC[C@H](C)CCCC(C)C)O2	x	n	n	n	x	n	x
CCN(Cc1nc(-c2ccc(OC)cc2)oc1C)S(=O)(=O)c1ccc(Cl)cc1	x	n	x	x	n	x	x
CCC(=O)N1CCN(c2ccccc2NC(=O)c2ccc([N+](=O)[O-])o2)CC1	n	n	n	n	u	54.8	u
COc1ccc(C)cc1NC(=O)c1ccc(S(=O)(=O)N2CCCCC2)cc1	n	n	n	n	n	25.2	n
COc1ccc(NC(=O)NNC(=O)c2ccc3ccccc3c2O)c(OC)c1	n	n	n	n	n	26.7	n
CC(C)CNC(=O)c1noc2c1CCCC2	n	n	n	n	n	50.7	n
O=C(Cn1cc(C(=O)c2ccco2)c2ccccc21)NCc1ccco1	n	n	n	n	n	n	x
O=C(Nc1nc(-c2ccc(Br)cc2)ns1)c1ccccc1F	x	n	x	x	n	x	x
O=C(NCCCO)/C(=C\c1ccco1)NC(=O)c1ccco1	n	n	n	n	n	38.0	n
CN1CC(c2ccccn2)C2(SC(=S)N(Cc3ccccc3)C2=O)C12C(=O)Nc1ccccc12 (stereo not drawn)	n	n	n	n	n	70.8	n
CC(C)NS(=O)(=O)c1ccc(OCC(=O)Nc2ccccc2F)cc1	n	n	n	n	n	33.6	n
COc1ccc(C(=O)Nc2nc(-c3nnn(-c4ccc(F)cc4F)c3C)ns2)cc1	x	n	x	x	n	x	x
O=C(CCCOc1ccccc1)N1CCN(c2ccccc2)CC1	n	n	n	n	n	n	x
COc1ccc(C(=O)N2CCCc3ccccc32)cc1	n	n	n	n	n	n	x
CCCCC(=O)Nc1ccc(NC(=O)C2CC2)nc1	n	n	n	n	n	40.5	n
CC1(C)CC(=O)C=C(c2ccccc2-c2ccc(S(C)(=O)=O)cc2)C1=O	x	n	x	x	x	x	x
O=c1cc(O)c(Cl)c[nH]1	x	n	x	x	x	x	x
COC(=O)c1ccc(COc2ccc(C3C4=C(CCCC4=O)Nc4onc(C)c43)cc2)cc1 (stereo not drawn)	n	n	n	n	u	47.0	u
COc1ccc(C)cc1NC(=O)COCc1cc(-c2ccc(F)cc2)on1	x	n	x	x	n	x	x
CCn1c(SCC(=O)Nc2cc(C)on2)nnc1-c1cccc(C)c1	n	n	n	n	n	93.4	n
O=C(NCc1ccccc1)C1CCCC1	n	x	n	n	n	20.8	n
CCOc1cc(S(=O)(=O)N2CCN(Cc3ccccc3)CC2)ccc1Br	n	n	n	n	n	136.1	n
O=C(Cn1nnc(-c2cccc(C(F)(F)F)c2)n1)NCc1ccc(F)cc1	x	n	x	x	n	x	x
CSc1nc(SCCO)c2sc3nc(-c4ccco4)c4c(c3c2n1)CC(C)(C)OC4	n	n	n	n	2.51µM	80.6	n
SMILES	LmPK inhibitor	TbPYK inhibitor	Giardia FBPA inh	CHX counter-1	Sm TGR inh	Shiga inhibitor	CHX counter-2
Cn1c(C(=O)NCc2cccc(F)c2)cc2cc(S(=O)(=O)N3CCCCC3)ccc21	x	n	x	x	n	x	x
CC(C)(C)c1ccc(C(=O)NN=C2CCCC2)cc1	n	n	n	n	n	n	x
COC(CNC(=O)c1ccc2c(c1)ncn2C1CCCCCC1)OC	n	n	n	n	n	n	x
Cc1nc(-c2cccc(C(F)(F)F)c2)sc1C(=O)O	n	n	n	n	x	58.0	n
CCC(=O)N1CCc2cc(S(=O)(=O)NC(C(=O)N3CCN(c4ccc(F)cc4)CC3)C(C)C)ccc21 (stereo not drawn)	n	n	n	n	n	16.7	n
CCOc1ccc(CCNC(=O)CCn2c(=O)c3cccn3c3ccc(F)cc32)cc1OCC	x	n	x	x	n	x	x
CC(C)Cc1cc(C(=O)N2N=C(C(F)F)CC2(O)C(F)F)c2ccccc2n1 (stereo not drawn)	n	n	n	n	n	n	x
COc1cc(O)c2c(c1)oc(=O)c1c3cc(O)c(O)cc3oc21	x	x	u	21.1!	x	32.7	n
CC(C)c1ccccc1NC(=O)c1ccco1	n	n	n	n	u	57.9	u
CCOc1ccc(C(=O)NCc2nnnn2-c2ccc(C)c(C)c2)cc1OCC	x	n	x	x	n	x	x
CCCCc1ccc(NS(=O)(=O)N(C)C)cc1	n	n	n	n	n	71.9	n
CCOC(=O)c1ccc(C(=O)NNC(=O)C2CC=CCC2)cc1 (stereo not drawn)	x	n	x	x	x	x	x
CC(=O)Nc1ccc2c(c1)CCCC2	n	n	n	n	n	19.8	n
O=C(CCc1ccccc1)Nc1cccc(NC(=O)CCc2ccccc2)c1	n	n	n	n	n	n	x
COc1ccccc1NC(=O)Cn1cc(C(=O)c2ccco2)c2ccccc21	n	n	n	n	x	60.3	n
COc1ccccc1NC(=O)c1ccc(NC(=O)c2ccco2)cc1	n	n	n	n	n	43.3	n
CSc1nc2cc3c(cc2n1C(=O)c1ccc(C)cc1)OCCO3	n	n	n	n	n	80.0	u
O=C(O)c1ccc(Nc2nc(-c3cc4ccccc4oc3=O)cs2)cc1O	n	n	n	n	n	n	x
COC(=O)c1ccc2ncccc2c1	n	n	n	n	n	n	x
CC(=O)c1ccc2noc(-c3ccc(F)cc3)c2c1	n	n	n	n	u	51.9	n
Cc1nnc(SCc2nnc(-c3ccc(Cl)cc3)o2)n1-c1ccccc1	n	n	n	n	n	n	x
COc1cc(CN2CCN(CC#Cc3ccccc3)CC2CCO)cc(OC)c1 (stereo not drawn)	n	n	n	n	u	20.5	n
COc1ccc(-c2oc3ccccc3c2C(=O)OCc2ccc([N+](=O)[O-])cc2)cc1	n	n	n	n	n	n	x
CC(=O)c1ccc(NC(=O)C(C)Sc2nnc(C3CCCCC3)o2)cc1 (stereo not drawn)	n	x	n	n	n	46.9	n
COc1ccc(-c2onc(C)c2C)cc1S(=O)(=O)NCc1ccc(C)o1	x	n	x	x	n	x	x
CCOC(=O)C1=C[C@@H](C(=O)OCC)[C@@H]2C3=C(C(=O)C2(C)C)[C@H](c2ccccc2)[C@@H]2C(=O)N(c4ccccc4)C(=O)[C@@H]2[C@@H]3C1	x	x	n	n	x	n	x
O=C(Cn1cc2c(n1)CCCCC2)Nc1ccccc1Br	n	n	n	n	n	72.8	n
COc1ccc(/C=N/NC(=S)Nc2ccccc2)cc1COc1ccc(F)cc1F	n	n	n	n	n	n	x
